The source made the active and inactive calls. Rule as the data show it, unless noted: active = inhibition above about 80%; inactive = the rest.
Legend:
[1] = viability rescue of complex I mutant cybrids, primary screen, cell-based, galactose medium, ATP luminescence (AID 1645843;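 active = z-score of at least 1.8 in each of two replicates, scored against plate mean and spread of sample wells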;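 also: positive z means more ATP and so rescue of galactose-driven cybrid death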); conditions: complex I mutant cybrid cells, 72 h, stronger effect = higher value
[2] = LFS_MB_P medulloblastoma growth inhibition, cell-based, chromothripsis tumors, cisplatin or BGB combos (AID 1671449); conditions: LFS_MB_P medulloblastoma cells;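 also: cells exposed for 96 hours; 0% = vehicle DMSO and 100% = killing by high DMSO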
[3] = HDN33 neuroblastoma growth inhibition, cell-based, chromothripsis tumors, cisplatin or BGB combos (AID 1671450); conditions: HDN33 neuroblastoma cells, stronger effect = higher value;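 also: cells exposed to compound for four days; 0% = vehicle DMSO and 100% = cell killing by high DMSO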
[4] = ICB984 medulloblastoma cell growth inhibition, synergistic combos for chromothripsis tumors, cisplatin or BGB combos (AID 1671451; call rule not given here;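 also: cells exposed for 96 hours before readout; 0% = vehicle DMSO and 100% = killing by high DMSO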); conditions: ICB984 medulloblastoma cells, drug combinations, stronger effect = higher value
[5] = LFS_MB_1R medulloblastoma cell growth inhibition, synergistic combos for chromothripsis tumors, cisplatin or BGB combos (AID 1671452); conditions: LFS_MB_1R medulloblastoma cells, stronger effect = higher value;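 also: cells exposed for 96 hours before readout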
[6] = HTB85 osteosarcoma cell growth inhibition, synergistic combos for chromothripsis tumors, BGB or cisplatin IC20 combos (AID 1671453); conditions: HTB85 osteosarcoma cells, drug combinations, stronger effect = higher value;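 also: cells exposed for 96 hours before readout; 0% = vehicle DMSO and 100% = high DMSO killing control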
[7] = CRL2098 osteosarcoma cell growth inhibition, synergistic combos for chromothripsis tumors, BGB or cisplatin IC20 combos (AID 1671454); conditions: CRL2098 osteosarcoma cells, drug combinations, stronger effect = higher value;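 also: cells exposed for 96 h before readout; 0% = vehicle DMSO and 100% = killing by high DMSO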
[8] = HD-MB03 medulloblastoma cell growth inhibition, synergistic combos for chromothripsis tumors, BGB or cisplatin IC20 combos (AID 1671455; in the data active = inhibition above about 83%;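 also: 0% = vehicle DMSO and 100% = high DMSO as cytotoxic control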); conditions: HD-MB03 medulloblastoma cells, stronger effect = higher value
[9] = UWB1.289 ovarian carcinoma cell growth inhibition, synergistic combos for chromothripsis tumors, BGB or cisplatin combos (AID 1671456); conditions: UWB1.289 ovarian carcinoma cells, stronger effect = higher value;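 also: cells exposed to compound for four days; 0% = vehicle DMSO and 100% = killing by high DMSO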
[10] = LFS_MB_2R medulloblastoma cell growth inhibition, synergistic combos for chromothripsis tumors, cisplatin combos (AID 1671457); conditions: LFS_MB_2R medulloblastoma cells, stronger effect = higher value;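 also: cells exposed to compound for four days before readout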
[11] = MDA-MB-436 breast carcinoma cell growth inhibition, synergistic combos for chromothripsis tumors, BGB or cisplatin combos (AID 1671458; call rule not given here;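 also: cells exposed for 96 hours; 0% = vehicle DMSO and 100% = killing by high DMSO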); conditions: MDA-MB-436 breast carcinoma growth inhibition, drug combinations, stronger effect = higher value
[12] = UWB1.289_BRCA1 ovarian cancer growth, cell-based, BGB or cisplatin combinations (AID 1671459); conditions: UWB1.289 BRCA1 ovarian carcinoma, drug combinations, stronger effect = higher value
[13] = human astrocyte viability loss, single and combined drugs, cytotoxicity control for chromothriptic childhood tumor combination screen, cell-based, BGB or cisplatin IC20 combos (AID 1671460); conditions: Human astrocytes, drug combinations, stronger effect = higher value;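 also: cells exposed to compounds for 96 hours before viability readout; 0% = vehicle and 100% = killing control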
[14] = growth inhibition of BT084 medulloblastoma cells, cell-based, ICGC_MB145, cisplatin and BGB IC40 combos (AID 1671461); conditions: drug combinations, stronger effect = higher value;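 also: cells exposed to drugs for 96 hours; 0% = vehicle DMSO and 100% = high DMSO full killing control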
[15] = growth inhibition of RCMB18 medulloblastoma cells, cell-based, cisplatin and BGB IC40 combos (AID 1671462); conditions: stronger effect = higher value;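 also: cells exposed to compound for four days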
[16] = growth inhibition of CRL1545 osteosarcoma cells, cell-based, cisplatin and BGB IC20 combos (AID 1671464); conditions: stronger effect = higher value;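 also: cells exposed to compound for 96 hours before readout; 0% = vehicle DMSO and 100% = high DMSO killing control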
[17] = measured here: combination with BGB IC40, at 0.05 µM
[18] = measured here: with BGB IC20 combination, at 0.5 µM
[19] = measured here: with cisplatin IC20 combination, at 0.5 µM
[20] = measured here: combination with cisplatin, at 0.5 µM
[21] = measured here: combination with cisplatin, at 5 µM

With `C=C1C(C)(C)[C@H]2CC[C@]1(C(=O)N1CCC(n3cc(CCCC)nn3)CC1)C2` the z-score [1] was 2.16 (inactive).

With `Cc1ccccc1-c1noc(C2CC(C(C)C)=NO2)n1` (stereo not given) the z-score [1] was 1.73 (inactive).

In the case of `C[C@@H]1COCCN1c1cc(C2(S(C)(=O)=O)CC2)nc(-c2cccc3[nH]ccc23)n1`, the inhibition ([2]; at 0.5 µM, stronger effect = higher value) is reported as -25.8% (inactive), the inhibition ([2]; measured here: combination with BGB IC20, at 0.005 µM) is reported as 7.6% and the inhibition ([2]; measured here: combination with BGB IC40, at 0.005 µM) is reported as 5.5%. It also gave an inhibition [2, 17] of -17.8%, an inhibition ([2]; measured here: combination with cisplatin, at 0.5 µM, stronger effect = higher value) of -15.1% and an inhibition ([2]; measured here: combination with cisplatin, at 5 µM, stronger effect = higher value) of 49.8%. The inhibition ([3]; BGB combo, at 5 µM) was 86.9%, the inhibition ([3]; at 0.5 µM) was 36.8% (inactive) and the inhibition ([3]; cisplatin combo, at 5 µM) was 93.4%. The inhibition [3, 18] was 34.2%, the inhibition [3, 19] was 50.8% and the inhibition ([3]; single agent, at 5 µM) was 94%. For the same compound, the inhibition ([4]; BGB IC20 combo, at 0.005 µM) was 23.5%, the inhibition ([4]; BGB IC40 combo, at 0.005 µM) was 27.9% and the inhibition ([4]; BGB IC40 combo, at 0.05 µM) was 49.2%. For the same compound, the inhibition ([4]; at 0.5 µM) was -13.7% (inactive), the inhibition ([4]; cisplatin combo, at 0.05 µM) was 47.4% and the inhibition ([4]; cisplatin combo, at 0.5 µM) was 1.99%. The inhibition ([4]; cisplatin combo, at 5 µM) was -26.9%, the inhibition ([4]; measured here: 5 uM single agent, at 5 µM) was 12.7% and the inhibition ([5]; at 0.5 µM) was 10% (inactive). It also gave an inhibition [5, 17] of -3.56%, an inhibition [5, 20] of 20.8% and an inhibition [5, 21] of 56.7%. For the same compound, the inhibition ([6]; at 0.5 µM) was 20.9% (inactive), the inhibition ([6]; measured here: with BGB IC20, at 0.5 µM) was 21% and the inhibition ([6]; measured here: with BGB IC20, at 5 µM) was 63.3%. The inhibition ([6]; measured here: with cisplatin IC20, at 0.5 µM) was 29.2%, the inhibition ([6]; measured here: with cisplatin IC20, at 5 µM) was 91.9% and the inhibition ([6]; single agent, at 5 µM) was 73.8%. For the same compound, the inhibition ([7]; at 0.5 µM) was 20.1% (inactive), the inhibition ([7]; measured here: combination with BGB at IC20, at 0.5 µM) was 11.9% and the inhibition ([7]; measured here: combination with cisplatin at IC20, at 0.5 µM) was 19.4%. The inhibition ([8]; at 0.5 µM) was 38% (inactive), the inhibition ([8]; measured here: combo with BGB at IC20, at 0.5 µM) was 11.4% and the inhibition ([8]; measured here: combo with cisplatin at IC20, at 0.5 µM) was 91.1%. The inhibition ([9]; at 0.5 µM) was 63.9% (inactive), the inhibition ([9]; measured here: inhibition with BGB combination, at 0.05 µM) was 6.56% and the inhibition ([9]; measured here: inhibition with cisplatin combination, at 0.05 µM) was -6.75%. The inhibition ([10]; at 0.5 µM) was 13.6% (inactive), the inhibition [10, 20] was 20.6% and the inhibition [10, 21] was 51.4%. The inhibition ([11]; at 0.5 µM) was 22.5% (inactive), the inhibition ([11]; measured here: BGB combination, at 0.5 µM) was 8.94% and the inhibition ([11]; measured here: BGB combination, at 5 µM) was 45.1%. For the same compound, the inhibition ([11]; measured here: cisplatin combination, at 0.5 µM) was 30.1%, the inhibition ([11]; measured here: cisplatin combination, at 5 µM) was 85.8% and the inhibition ([12]; BGB combination, concentration series, at 5 µM) was 93.1%. The inhibition ([12]; at 0.5 µM) was 65.4% (inactive), the inhibition ([12]; cisplatin combination, concentration series, at 5 µM) was 117% and the inhibition ([13]; at 0.5 µM) was 23.1% (inactive). The inhibition ([13]; measured here: combo with BGB IC20, at 0.5 µM) was 14.4%, the inhibition ([13]; measured here: combo with cisplatin IC20, at 0.5 µM) was 30.8% and the inhibition ([14]; at 0.5 µM) was 17% (inactive). The inhibition ([14]; cisplatin combination, at 0.5 µM) was 14.1%, the inhibition ([14]; cisplatin combination, at 5 µM) was 58% and the inhibition ([14]; measured here: BGB IC40 combination 0.05 uM, at 0.05 µM) was -18.4%. For the same compound, the inhibition ([14]; single agent, at 5 µM) was 44.6%, the inhibition ([15]; at 0.5 µM) was 25.2% (inactive) and the inhibition ([15]; cisplatin combo, at 5 µM) was 34.6%. The inhibition ([15]; measured here: BGB IC40 combination, at 0.05 µM) was -0.169%, the inhibition [15, 20] was 44.8% and the inhibition ([15]; single agent, at 5 µM) was 51.4%. For the same compound, the inhibition ([16]; at 0.5 µM) was 76.6% (inactive), the inhibition [16, 18] was 71% and the inhibition [16, 19] was 79.1%. The inhibition ([16]; single agent, at 0.05 µM) was 21.8% and the inhibition ([16]; single agent, at 5 µM) was 97.9%.

Source: PubChem BioAssay
